Some test systems named below: NCI-H23 lung; NCI-H226 lung; NCI-H322M lung; HOP-62 NSCLC; NCI-H460 lung; HOP-92 NSCLC; NCI-H522 lung; A549/ATCC NSCLC; 786-0 renal; COLO 205 colon; DU-145 prostate; K-562 leukemia; MALME-3M melanoma; MDA-MB-231 breast; RXF 393 renal; SF-268 CNS; SF-295 CNS; SF-539 CNS; UACC-257 melanoma; M14 melanoma.
Common to all, as to assay: NCI-60 one-dose screen, 48 h (100 = growth as untreated, 0 = no growth, -100 = all killed)
Holding throughout (details): 10 µM unless noted

About 83,000 compounds went through this panel and 20% of them were active in at least one assay; those are over-represented in the sample as a whole.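 Assay: single dose, 48 h. Readout: percent growth (0 = no net growth; negative = cell death). Active: <10.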 A number with no mark means an inactive call. Activity calls are given as the source filed them.

In the case of `CC/C=C\C[C@H](O)C/C=C1/C(=O)C=C[C@@H]1C/C=C\CCCCO`, the growth is 60.9% with NCI-H23 lung; -23.9% (active) with NCI-H226 lung; 50.8% with NCI-H322M lung; 6.06% (active) with HOP-62 NSCLC; 0.172% (active) in the assay on NCI-H460 lung; 48.8% in the assay with HOP-92 NSCLC. In addition, the growth with NCI-H522 lung is -40.2% (active); with A549/ATCC NSCLC, 5.55% (active); in the assay with 786-0 renal, -49.6% (active); with COLO 205 colon, -34.3% (active); in the assay on DU-145 prostate it was 28.3%; with K-562 leukemia, 6.44% (active). Also, the growth with MALME-3M melanoma is 34.7%; in the assay on MDA-MB-231 breast it was 8.29% (active); in the assay with RXF 393 renal it was 56.1%; in the assay with SF-268 CNS it was 78.3%; in the assay with SF-295 CNS it was 10.6%; in the assay on SF-539 CNS, 14.5%. In addition, the growth in the assay with UACC-257 melanoma was 34%; in the assay on M14 melanoma it was 16.4%.

On to `COc1nc(N(C)O)nc(N(C)O)n1`, for which the growth is 43.9% in the assay with NCI-H23 lung; 49.3% in the assay on NCI-H226 lung; 37.7% in the assay on NCI-H322M lung; 26.6% in the assay with HOP-62 NSCLC; 8.71% (active) with NCI-H460 lung; 52.8% in the assay with HOP-92 NSCLC. In addition, the growth in the assay on NCI-H522 lung is 56.5%; with A549/ATCC NSCLC, 33.7%; in the assay with 786-0 renal, 8.76% (active); with COLO 205 colon, 19.6%; with DU-145 prostate it was 23.5%; with K-562 leukemia, 20.3%. In addition, the growth was 58.6% in the assay on MALME-3M melanoma; 49.1% in the assay with MDA-MB-231 breast; 58.5% in the assay with RXF 393 renal; 30.9% in the assay on SF-268 CNS; 60.6% in the assay on SF-295 CNS; 20.1% in the assay with SF-539 CNS. The growth in the assay on UACC-257 melanoma was 39.6%; in the assay with M14 melanoma, 15%.

Consider `Cc1c(C)c2c(c(C)c1OCC(=O)O)CC[C@@](C)(CCC[C@@H](C)CCC[C@@H](C)CCCC(C)C)O2`, for which the growth in the assay with NCI-H23 lung was -30.8% [50 µM] (active); in the assay on NCI-H226 lung it was 2.79% [50 µM] (active); in the assay on NCI-H322M lung it was 43.3% [50 µM]; in the assay on HOP-62 NSCLC, 2.69% [50 µM] (active); with NCI-H460 lung it was 3.28% [50 µM] (active); in the assay with HOP-92 NSCLC it was -56.6% [50 µM] (active). For the same molecule, the growth with NCI-H522 lung is -4.29% [50 µM] (active); in the assay on A549/ATCC NSCLC it was -3.06% [50 µM] (active); in the assay with 786-0 renal, -46.4% [50 µM] (active); with COLO 205 colon, -10.6% [50 µM] (active); in the assay on DU-145 prostate, 6.97% [50 µM] (active); in the assay on K-562 leukemia, 6.54% [50 µM] (active). The growth was -35.8% [50 µM] (active) in the assay with MALME-3M melanoma; -2.79% [50 µM] (active) in the assay on MDA-MB-231 breast; -34.5% [50 µM] (active) in the assay with RXF 393 renal; -5.58% [50 µM] (active) with SF-268 CNS; 35.8% [50 µM] in the assay with SF-295 CNS; -7.25% [50 µM] (active) in the assay on SF-539 CNS. The growth in the assay with UACC-257 melanoma is 38.7% [50 µM]; in the assay on M14 melanoma it was -19.2% [50 µM] (active).

As for `Cc1ccc(Nc2ccc(Nc3ccc(C)cc3)c3c2C(=O)c2cccc(O)c2C3=O)cc1`, the growth with NCI-H23 lung is 84.5%; with NCI-H226 lung, 73.1%; with NCI-H322M lung, 108%; with HOP-62 NSCLC it was 101%; in the assay with NCI-H460 lung, 88.3%; in the assay on HOP-92 NSCLC, 70.4%. Moreover, the growth was 90.6% with NCI-H522 lung; 103% in the assay on A549/ATCC NSCLC; 111% with 786-0 renal; 102% in the assay on COLO 205 colon; 114% in the assay on DU-145 prostate; 94.3% in the assay on K-562 leukemia. The growth with MALME-3M melanoma is 120%; with MDA-MB-231 breast, 88.7%; in the assay on RXF 393 renal, 110%; with SF-268 CNS it was 104%; in the assay on SF-295 CNS, 126%; in the assay on SF-539 CNS, 105%. Besides, the growth in the assay with UACC-257 melanoma was 105%; in the assay with M14 melanoma it was 104%.

With `CCN(CC)CCCNc1ccc(Nc2ccc(OC)cc2)cc1`, the growth with NCI-H23 lung is 92.3%; with NCI-H226 lung, 110%; in the assay with NCI-H322M lung, 83.3%; with HOP-62 NSCLC, 98.1%; in the assay with NCI-H460 lung, 64.2%; with HOP-92 NSCLC it was 83.6%. The growth with NCI-H522 lung was 64%; in the assay with A549/ATCC NSCLC it was 92.1%; with 786-0 renal, 94.2%; with COLO 205 colon, 85.7%; in the assay on DU-145 prostate, 90.7%; in the assay with K-562 leukemia it was 34.1%. The growth in the assay on MALME-3M melanoma was 104%; in the assay on MDA-MB-231 breast it was 34.6%; in the assay with RXF 393 renal it was 90.5%; with SF-268 CNS, 77.5%; in the assay on SF-295 CNS, 120%; in the assay on SF-539 CNS it was 98.6%. For the same molecule, the results for the growth in the assay on UACC-257 melanoma and in the assay with M14 melanoma were 87.4% and 94.7%, respectively.

As to `CCCc1cc2c(=O)c(C(=O)OC)c[nH]c2cc1N(CC)CC`, the growth in the assay on NCI-H23 lung is 102%; in the assay with NCI-H226 lung, 81.7%; with NCI-H322M lung, 84.2%; in the assay on HOP-62 NSCLC, 90%; in the assay on NCI-H460 lung it was 102%; in the assay on HOP-92 NSCLC it was 111%. Moreover, the growth was 73.7% in the assay with NCI-H522 lung; -20% (active) in the assay with A549/ATCC NSCLC; 101% with 786-0 renal; 119% with COLO 205 colon; 112% in the assay with DU-145 prostate; 96.2% in the assay on K-562 leukemia. Further, the growth was 95.4% in the assay with MALME-3M melanoma; 108% in the assay with MDA-MB-231 breast; 29.3% in the assay on RXF 393 renal; 102% in the assay on SF-268 CNS; 85.2% with SF-295 CNS; 97.6% in the assay with SF-539 CNS. Moreover, the growth with UACC-257 melanoma was 136%; in the assay on M14 melanoma, 110%.

Regarding `COc1ccccc1NC(=O)N/C(N)=N/c1nc2ccccc2s1`, the growth in the assay on NCI-H23 lung is 33%; with NCI-H226 lung, 63.4%; in the assay on NCI-H322M lung, 41.6%; in the assay on HOP-62 NSCLC it was 32.7%; in the assay with NCI-H460 lung it was 10.1%; with HOP-92 NSCLC, 62.1%. The growth in the assay with NCI-H522 lung is 4.23% (active); with A549/ATCC NSCLC, 25.1%; in the assay on 786-0 renal, 40.2%; in the assay with COLO 205 colon it was -3.41% (active); in the assay with DU-145 prostate, 19.3%; in the assay with K-562 leukemia it was 12.9%. Moreover, the growth in the assay with MALME-3M melanoma is 57.6%; in the assay with MDA-MB-231 breast, 48.1%; in the assay with RXF 393 renal it was 4.12% (active); in the assay with SF-268 CNS it was 49.5%; in the assay on SF-295 CNS, 39.2%; in the assay with SF-539 CNS, -31.5% (active). In addition, the figures for the growth in the assay with UACC-257 melanoma and in the assay with M14 melanoma were 75.4% and 8.17% (active), respectively.

(Values after PubChem BioAssay (NCI).)
